Activity calls are given as the source filed them.
What was measured:
[1] = tested on: Plasmodium falciparum Sir2 (PF13_0152, Sir2A); assay: Plasmodium falciparum Sir2A binding compounds – biochemical, small-molecule microarray, 635 nm fluorescence, primary screen (AID 1098); conditions: fluorescence 635 nm, higher = more signal;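 note: score merges spot fluorescence intensity with its signal-to-noise ratio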
[2] = probe aDKK1 binding to arrayed compounds – biochemical, biotinylated probe, 635/667 nm fluorescence, primary screen (AID 1099); conditions: small-molecule microarray, higher = more signal;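 note: score merges 667nm spot fluorescence with signal to noise across triplicate slides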
[3] = probe aCHRDL2 binding to arrayed compounds – biochemical, biotinylated probe, 635/667 nm fluorescence, primary screen (AID 1100); conditions: small-molecule microarray, higher = more signal
[4] = change in splice reporter luminescence, either direction, cell-based, HEK293, spliceosome inhibition project, primary screen (AID 1101); conditions: HEK293 splicing luciferase reporter, 24 h, higher = more signal, called active from +8 up or from −8 down;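 note: HEK293 cells carrying a splicing-competent luciferase reporter gene; test concentration not given here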
[5] = molecular target: Fibroblast growth factor 10 (Homo sapiens) (UniProt O15520); assay: compounds binding fibroblast growth factor 10 – biochemical, small-molecule microarray, 635 nm fluorescence, primary screen (AID 1102); conditions: FGF10 binding, fluorescence 635 nm, higher = more signal
[6] = tested on: glycogen synthase kinase-3 (GSK3A per assay name; protocol says GSK3B); assay: compounds binding glycogen synthase kinase-3 – biochemical, small-molecule microarray, 635 nm fluorescence, GSK3A, primary screen (AID 1103); conditions: fluorescence 635 nm, higher = more signal; note: the record names both GSK3A and GSK3B
[7] = molecular target: Epidermal growth factor receptor (Homo sapiens) (UniProt P00533); assay: compounds binding epidermal growth factor receptor – biochemical, small-molecule microarray, 635 nm fluorescence, primary screen (AID 1104); conditions: EGFR binding, higher = more signal;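 note: score merges 667 nm emission intensity with spot signal to noise over triplicate slides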
[8] = molecular target: Follistatin-related protein 3 (Homo sapiens) (UniProt O95633); assay: compounds binding follistatin-related protein 3 – biochemical, small-molecule microarray, 635 nm fluorescence, primary screen (AID 1105); conditions: FSTL3 binding, higher = more signal;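 note: score merges emission near 667 nm and signal to noise per printed spot across three slides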
[9] = molecular target: Dickkopf-related protein 1 (Homo sapiens) (UniProt O94907); assay: small molecules binding DKK1 protein – biochemical, small-molecule microarray, 635 nm fluorescence scan, primary screen (AID 1106); conditions: higher = more signal;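 note: score merges emission near 667 nm with signal to noise over three replicate slides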
[10] = tested on: Inhibin beta A chain (activin A); assay: small molecules binding activin A – biochemical, small-molecule microarray, 635 nm fluorescence scan, primary screen (AID 1107); conditions: INHBA, higher = more signal;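 note: mouse activin A protein probed at 4.33 µg/mL on printed slides; score merges bound-protein fluorescence near 667 nm with spot signal-to-noise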
[11] = tested on: Human papillomavirus type 1a protein E7 (residues 44-93); assay: small molecules binding HPV E7 44-93 – biochemical, small-molecule microarray, residues 44-93, 635 nm fluorescence, primary screen (AID 1108); conditions: fluorescence 635 nm, higher = more signal;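 note: E7 fragment applied at 1 µg/mL in TBST for 1 h at 4 C; score combines spot fluorescence with its signal to noise ratio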
[12] = hepatitis C replication reporter changes, two-sided – Huh7 cells, luciferase reporter, HCV replication inhibitor project, primary screen (AID 1109); conditions: Huh7 HCV replicon luciferase reporter, 48 h; higher = more signal;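 note: huh7 hepatoma cells harbouring a luciferase neomycin HCV replicon reporter; luciferase luminescence as measure of HCV replicon replication; test concentration not given here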
[13] = molecular target: Left-right determination factor 2 (Homo sapiens) (UniProt O00292); assay: small molecules binding LEFTY2 protein – biochemical, small-molecule microarray, 635 nm fluorescence scan, primary screen (AID 1110); conditions: higher = more signal
[14] = molecular target: Calmodulin-1 (Homo sapiens) (UniProt P0DP23); assay: small molecules binding calmodulin-1 with EGTA – biochemical, small-molecule microarray, Cy5-labelled CALM1, profiling panel (AID 1111); conditions: Cy5-CALM1 binding fluorescence, higher = more signal;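 note: labelled calmodulin applied in Tris saline Tween buffer holding calcium plus EGTA and DTT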
[15] = molecular target: Calmodulin-1 (Homo sapiens) (UniProt P0DP23); assay: small molecules binding Ca-loaded calmodulin-1 – biochemical, small-molecule microarray, Cy5-labelled CALM1, plus calcium, artefact control for SMM control-protein annotation, profiling panel (AID 1112); conditions: Cy5-CALM1 binding fluorescence, higher = more signal;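 note: score merges spot fluorescence with signal to noise from triplicate slides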
[16] = probe aWnt5a binding to arrayed compounds – biochemical, biotinylated probe, 635/667 nm fluorescence, primary screen (AID 1113); conditions: small-molecule microarray, higher = more signal;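 note: score merges 667 nm fluorescence intensity with signal-to-noise per printed feature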
[17] = probe aShh binding to arrayed compounds – biochemical, biotinylated probe, 635/667 nm fluorescence, primary screen (AID 1114); conditions: small-molecule microarray, higher = more signal;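 note: probe is biotin-labelled aShh protein from a stem cell growth factor screen; measures binding of labelled protein to compounds printed on the slide; score merges feature fluorescence at 667 nm with signal-to-noise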
[18] = probe aNog binding to arrayed compounds – biochemical, biotinylated probe, 635/667 nm fluorescence, primary screen (AID 1115); conditions: small-molecule microarray, higher = more signal;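 note: probe is biotinylated aNog protein used at 0.15 µg/mL for 1 h at 4 C; z-score combines 667 nm fluorescence of each spot with its signal to noise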
[19] = molecular target: Torsin-1A-interacting protein 1 (Homo sapiens) (UniProt Q5JTV8); assay: compound microarray binding of lysate hLAP1 – cell lysate, small-molecule microarray, COS7 lysate, 635/667 nm fluorescence, primary screen (AID 1116); conditions: 635 nm fluorescence, higher = more signal
[20] = molecular target: Alpha-bungarotoxin (Bungarus multicinctus) (UniProt P60615); assay: compounds binding labelled alpha-BTX control protein – biochemical, small-molecule microarray, Alexa647 label, 635/667 nm fluorescence, artefact control for SMM control protein annotation, profiling panel (AID 1117); conditions: alpha-BTX-A647 binding fluorescence, higher = more signal
Chain of Alpha-bungarotoxin (Bungarus multicinctus) (P60615 whole entry, looked up): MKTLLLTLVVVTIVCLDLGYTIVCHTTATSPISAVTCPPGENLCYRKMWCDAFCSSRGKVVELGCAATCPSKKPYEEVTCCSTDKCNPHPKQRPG

Chain of Epidermal growth factor receptor (Homo sapiens) (P00533 whole entry, looked up): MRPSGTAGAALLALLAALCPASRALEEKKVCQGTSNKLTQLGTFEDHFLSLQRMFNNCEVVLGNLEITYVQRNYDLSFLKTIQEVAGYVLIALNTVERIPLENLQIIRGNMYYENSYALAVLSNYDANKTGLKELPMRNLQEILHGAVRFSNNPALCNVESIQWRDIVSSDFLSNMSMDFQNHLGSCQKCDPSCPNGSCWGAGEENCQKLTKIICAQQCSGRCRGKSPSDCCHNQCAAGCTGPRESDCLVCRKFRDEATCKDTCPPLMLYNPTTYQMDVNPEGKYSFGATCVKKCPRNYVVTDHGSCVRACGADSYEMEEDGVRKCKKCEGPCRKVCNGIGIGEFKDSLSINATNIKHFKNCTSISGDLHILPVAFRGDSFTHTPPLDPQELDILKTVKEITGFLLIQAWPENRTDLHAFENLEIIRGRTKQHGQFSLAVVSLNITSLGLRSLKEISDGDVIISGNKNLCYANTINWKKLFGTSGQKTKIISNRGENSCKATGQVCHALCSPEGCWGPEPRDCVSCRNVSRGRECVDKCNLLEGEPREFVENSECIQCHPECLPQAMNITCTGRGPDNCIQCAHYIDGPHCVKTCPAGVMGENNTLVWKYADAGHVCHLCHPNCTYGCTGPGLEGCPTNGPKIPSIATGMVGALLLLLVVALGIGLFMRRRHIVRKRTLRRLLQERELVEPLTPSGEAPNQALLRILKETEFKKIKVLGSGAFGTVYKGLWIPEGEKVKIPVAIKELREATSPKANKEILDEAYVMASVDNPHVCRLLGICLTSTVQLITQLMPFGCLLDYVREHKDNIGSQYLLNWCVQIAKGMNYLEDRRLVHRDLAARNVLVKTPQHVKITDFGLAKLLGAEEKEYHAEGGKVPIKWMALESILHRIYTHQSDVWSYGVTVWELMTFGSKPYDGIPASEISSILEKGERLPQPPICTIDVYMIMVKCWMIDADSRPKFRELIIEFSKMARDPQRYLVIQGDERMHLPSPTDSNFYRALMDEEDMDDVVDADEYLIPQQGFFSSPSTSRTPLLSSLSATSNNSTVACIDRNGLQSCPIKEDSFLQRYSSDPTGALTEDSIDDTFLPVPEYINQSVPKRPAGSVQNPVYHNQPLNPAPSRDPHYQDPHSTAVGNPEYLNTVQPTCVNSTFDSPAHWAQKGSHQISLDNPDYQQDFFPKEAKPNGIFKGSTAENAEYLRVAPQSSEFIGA
Chain of Follistatin-related protein 3 (Homo sapiens) (O95633 whole entry, looked up): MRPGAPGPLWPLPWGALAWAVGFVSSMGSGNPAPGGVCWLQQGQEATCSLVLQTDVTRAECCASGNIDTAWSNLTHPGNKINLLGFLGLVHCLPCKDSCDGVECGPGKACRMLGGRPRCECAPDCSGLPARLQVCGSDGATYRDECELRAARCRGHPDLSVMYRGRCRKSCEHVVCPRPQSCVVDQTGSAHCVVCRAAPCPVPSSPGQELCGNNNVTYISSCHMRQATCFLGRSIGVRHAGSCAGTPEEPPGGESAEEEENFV
Chain of Fibroblast growth factor 10 (Homo sapiens) (O15520 whole entry, looked up): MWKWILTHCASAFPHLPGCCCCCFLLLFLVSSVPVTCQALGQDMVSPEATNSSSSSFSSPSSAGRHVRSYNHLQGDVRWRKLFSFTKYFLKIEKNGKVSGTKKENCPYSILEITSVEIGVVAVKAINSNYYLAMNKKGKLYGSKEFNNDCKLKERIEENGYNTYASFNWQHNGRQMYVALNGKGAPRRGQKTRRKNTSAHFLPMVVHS
Chain of Left-right determination factor 2 (Homo sapiens) (O00292 whole entry, looked up): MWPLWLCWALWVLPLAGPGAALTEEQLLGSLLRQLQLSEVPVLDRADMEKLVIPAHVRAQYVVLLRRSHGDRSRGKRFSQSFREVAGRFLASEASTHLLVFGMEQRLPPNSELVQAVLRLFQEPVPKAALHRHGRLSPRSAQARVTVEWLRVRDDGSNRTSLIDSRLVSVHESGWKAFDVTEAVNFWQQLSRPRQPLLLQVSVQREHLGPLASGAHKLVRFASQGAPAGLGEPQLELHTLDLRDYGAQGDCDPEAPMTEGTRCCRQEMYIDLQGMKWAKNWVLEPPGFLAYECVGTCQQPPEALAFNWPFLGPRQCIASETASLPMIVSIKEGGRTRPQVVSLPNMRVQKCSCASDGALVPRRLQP
Chain of Dickkopf-related protein 1 (Homo sapiens) (O94907 whole entry, looked up): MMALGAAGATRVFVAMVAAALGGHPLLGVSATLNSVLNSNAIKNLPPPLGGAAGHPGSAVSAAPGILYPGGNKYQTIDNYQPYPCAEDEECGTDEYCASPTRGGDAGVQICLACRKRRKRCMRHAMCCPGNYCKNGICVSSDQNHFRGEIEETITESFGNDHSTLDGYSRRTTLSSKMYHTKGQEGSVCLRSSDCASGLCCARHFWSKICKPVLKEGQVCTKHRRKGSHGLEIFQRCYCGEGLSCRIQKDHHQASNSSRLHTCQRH
Chain of Torsin-1A-interacting protein 1 (Homo sapiens) (Q5JTV8 whole entry, looked up): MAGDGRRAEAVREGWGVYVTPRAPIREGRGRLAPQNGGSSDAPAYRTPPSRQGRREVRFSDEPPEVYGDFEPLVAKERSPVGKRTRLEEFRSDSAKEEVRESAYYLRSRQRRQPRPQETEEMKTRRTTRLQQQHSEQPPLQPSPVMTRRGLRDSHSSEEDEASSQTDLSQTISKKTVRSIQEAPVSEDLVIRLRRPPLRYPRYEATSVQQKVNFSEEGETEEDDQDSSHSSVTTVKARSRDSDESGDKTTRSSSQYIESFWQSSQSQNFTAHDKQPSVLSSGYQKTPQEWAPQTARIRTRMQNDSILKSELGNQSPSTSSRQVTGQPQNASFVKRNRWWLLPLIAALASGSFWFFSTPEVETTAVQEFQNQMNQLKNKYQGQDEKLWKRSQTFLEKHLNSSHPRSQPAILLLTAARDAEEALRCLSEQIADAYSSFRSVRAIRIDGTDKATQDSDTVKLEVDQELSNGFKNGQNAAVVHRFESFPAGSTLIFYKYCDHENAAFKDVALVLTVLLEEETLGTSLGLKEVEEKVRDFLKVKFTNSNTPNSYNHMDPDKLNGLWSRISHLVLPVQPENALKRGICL

SMILES | composite z-score [1] | composite z-score [2] | composite z-score [3] | z-score [4] | composite z-score [5] | composite z-score [6] | composite z-score [7] | composite z-score [8] | composite z-score [9] | composite z-score [10] | composite z-score [11] | z-score [12] | composite z-score [13] | composite z-score [14] | composite z-score [15] | composite z-score [16] | composite z-score [17] | composite z-score [18] | composite z-score [19] | composite z-score [20]
C[C@@H]1C=CCC(=O)OC[C@H](C)C(=O)N[C@@H](C)C(=O)OC1 | 0.57 | -0.242 | -0.791 | -0.586 (inactive) | 0.336 | 0.252 | 0.282 | 0.413 | 0.814 | -0.658 | -0.0639 | -0.512 | 0.409 | -0.556 | -0.897 | -0.0721 | 0.178 | -0.141 | 0.789 | -0.194
O=C1O[C@@H](c2ccccc2)[C@@H](c2ccccc2)N2[C@@H](c3ccc(OCCO)cc3)[C@]3(C(=O)Nc4ccccc43)[C@@H](C(=O)N3CCN(c4ncccn4)CC3)[C@H]12 | 1.4 | 0.556 | -0.0223 | -0.0125 (inactive) | 0.69 | 1.22 | 0.774 | 1.23 | 0.886 | 0.38 | 1.35 | -2.4 | 0.773 | 0.0357 | -0.355 | -0.0685 | 0.0044 | 0.751 | 0.96 | 1.53
COc1ccc([Si](C)(C)[C@@H]2[C@@H](CC(=O)N3CCC[C@H]3CO)O[C@]3(C(=O)N(Cc4cccc(N5CCC5=O)c4)c4ccccc43)[C@H]2C)cc1 | 1.71 | -0.264 | 0.363 | -0.399 (inactive) | 0.118 | 0.773 | 0.144 | 0.7 | 0.726 | 0.245 | 1.4 | -2.1 | 0.162 | 0.504 | -0.098 | -0.0236 | 0.199 | 0.15 | 0.989 | 1.44
CO[C@H]1COC(=O)[C@@H]2CCCN2C(=O)CC=C[C@@H](C)[C@H](OC)COC(=O)CC=C[C@@H]1C | 0.401 | -0.569 | -1.28 | -0.555 (inactive) | 1.09 | 1.06 | 1.64 | 1.47 | 1.63 | 1.5 | 0.589 | 1.34 | 1.47 | -2.29 | -2.06 | -0.117 | -0.0904 | -0.156 | -0.298 | -0.394
Cc1ccc(S[C@]2(C(=O)NCC(F)(F)F)CC(=O)N(Cc3ccccc3Cl)[C@@H]2c2ccc(CO)cc2I)cc1 | 1.23 | 0.122 | 0.828 | -1.34 (inactive) | -0.798 | -0.457 | -1.15 | -0.978 | -1.05 | 0.117 | 0.859 | -1.16 | -0.692 | -0.391 | -0.0928 | -0.12 | -0.0035 | -0.383 | -0.373 | 2.06
CO[C@@H]1COC(=O)[C@@H]2CCCN2C(=O)[C@@H](C)COC(=O)[C@H](COCc2ccccc2)NC(=O)CC=C[C@H]1C | 0.385 | -0.559 | -0.664 | -0.425 (inactive) | 0.613 | 0.575 | 0.239 | 0.478 | 0.356 | -0.235 | 0.929 | 0.323 | 0.39 | -0.142 | -0.713 | -0.0748 | 0.0941 | -0.111 | 0.142 | 0.199
COC(=O)[C@H](C)NC(=O)[C@@H](C)CO | 0.241 | 0.0939 | -0.469 | 0.364 (inactive) | 0.572 | 0.844 | 0.499 | 0.258 | 0.338 | -0.776 | 1.25 | -0.431 | 0.5 | 0.601 | -0.369 | -0.0445 | -0.0035 | 0.243 | 0.924 | 0.855
CN1C(=O)C2C=CC(C(O)c3ccc(Br)cc3)N(N(c3ccccc3)c3ccccc3)C2C1=O (stereo not given) | 0.259 | 0.359 | 1.04 | 0.605 (inactive) | -0.14 | -0.0403 | -0.211 | 0.0397 | -0.626 | 1.26 | 0.962 | -1.01 | -0.0937 | 1.16 | 0.428 | 0.0873 | 0.0639 | 0.654 | 0.513 | 1.12
COc1cccc([C@H]2Oc3ccc(OC)cc3C(=NO[C@H](C)c3cn([C@@H]4COC[C@H]4O)nn3)[C@@H]2O)c1 | 0.53 | -0.393 | -0.381 | -0.992 (inactive) | -0.481 | -1.14 | -0.0724 | -0.525 | 0.0385 | 0.0726 | -0.632 | -0.0869 | -0.647 | 0.0409 | -0.421 | -0.184 | -0.147 | -0.36 | -0.1 | 1.7
CCc1cc2c(nc1CC)CCN(CCC(C)=NO[C@@H](C)c1cc(-c3c(C)cc(C)cc3C)no1)C2 | 0.856 | -0.227 | -0.286 | -0.596 (inactive) | -0.328 | -0.562 | -0.408 | -0.473 | -0.107 | 0.711 | 0.0525 | -1.87 | -0.368 | 0.0642 | -0.363 | -0.195 | -0.0709 | 0.0014 | 0.0675 | 0.297
COC(=O)[C@H](C)NC(=O)CCC1CC(OC(=O)NCc2cccc3ccccc23)CC2(CCCC(COC(=O)NCC3CCCCC3)O2)O1 (stereo not given in full) | 0.534 | -0.0762 | -0.86 | -0.397 (inactive) | 1.47 | 1.36 | 1.15 | 1.08 | 0.528 | -0.564 | 1.32 | -0.411 | 0.776 | 0.708 | -0.798 | -0.174 | -0.0035 | -0.501 | 0.587 | 0.585

Source: PubChem BioAssay
